From PubChem BioAssay
HCMV inh: inhibitors of human cytomegalovirus; 410,000 compounds, 4.5% hits; activity change, negative = inhibition, % at 57.5 µM; HFF cells, HCMV-luciferase reporter, 72 h; stronger effect = lower value; in the data active means activity change below about -60%; inconclusive means no clear call, values can overlap the other calls; inactive means above about -39%
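Screen run at 2 compound doses on HFFs infected with reporter HCMV, MOI 1 PFU/cell. Luciferase activity from cell lysates at 72 h post infection gave inhibition relative to buffer-only and Salinomycin wells.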
VACV mCherry inh: vaccinia inhibition (mCherry reporter); Vaccinia virus mCherry reporter infection, fluorescence; 310,000 compounds, 0.63% hits; Potency, µM (titrated, usually from 36.5 µM), hits mostly inhibitors; calls by dose curve; tested in A549 cells; further: nearly all actives have a fitted effect of over 35% in size
FMDV inh: foot and mouth disease virus antiviral activity; FMDV antiviral cell-based qHTS; Potency, µM (titrated, usually from 57.9 µM), usual class: inhibitors; 410,000 compounds, 1.2% hits; AID 1159524; calls by dose curve; tested in HEK293T cells; further: read-out not given here; nearly all actives have a fitted effect of over 45% in size
Vaccinia Venus: inhibitors of vaccinia virus (Venus reporter) | 330,000 compounds, 0.46% hits | Potency, µM (titrated, usually from 36.5 µM), actives largely listed as inhibitors | Vaccinia virus Venus reporter expression, fluorescence; calls by dose curve; tested in A549 cells; further: nearly all actives have a fitted effect of over 30% in size
HCV inh: blocks hepatitis C virus. AID 651820. 340,000 compounds, 3.4% hits. Potency, µM (highest dose often 41.8 µM), usual class: inhibitors. Huh7.5.1 HCVcc-Cre infection, luciferase reporter, 44 h; active means well fitted inhibition curve with a large enough effect; inconclusive means small, poorly fitted or top-dose-only effect, or another doubt; inactive means no such curve, though single readings can be large or run the other way
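HCVcc-Cre virus at an moi near 0.5 was added right after compound to cells cultured 4 h from seeding (1,000 cells/well). Luciferase activity was determined 44 h later, 15 min after substrate addition at RT.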
Large screens that a line does not name were inactive. A selection: hits, their analogues and other compounds. The true share with any hit is near 7.3%.

CCOC(=O)c1c(C)nc2sc(C(=O)Nc3ccc(OC)cc3)c(N)c2c1-c1ccc(OC)cc1	HCMV inh inconclusive, VACV mCherry inh inconclusive, Vaccinia Venus inconclusive, HCV inh 3.55µM
CCN(CC)CCNC(=O)c1c(C)oc2ncnc(N3CCOCC3)c12	none (no result: HCV inh)
CCOc1ccc(CCN2C(=S)N([C@@H](Cc3ccc(O)cc3)CN3CCCC3CN3C(=S)NC[C@@H]3Cc3ccc(O)cc3)C[C@@H]2CC(C)C)cc1 (some centres not stated)	HCMV inh -79.5, VACV mCherry inh inconclusive, FMDV inh inconclusive, Vaccinia Venus inconclusive, HCV inh 4.47µM
Cc1nc2ccccc2c(=O)n1/N=C/c1ccc(C(C)C)cc1	HCV inh 25µM (no result: VACV mCherry inh, Vaccinia Venus)
CN(C)S(=O)(=O)c1cccc(NC(=O)CSc2cccc3cccnc23)c1	HCMV inh -101, VACV mCherry inh inconclusive, Vaccinia Venus inconclusive, HCV inh inconclusive
CCc1cccc(OCC(=O)Nc2ccc(C)c(S(=O)(=O)N3CCCCCC3)c2)c1	VACV mCherry inh inconclusive, FMDV inh inconclusive, HCV inh 8.9µM
COc1ccc(-c2nc3ccccn3c2Nc2ccccc2C)cc1	none (no result: HCMV inh, FMDV inh, HCV inh)
O=C(/C=C/c1cn(CC(O)CN2CCCCC2)c2ccccc12)c1ccccc1 (configuration not stated)	HCMV inh -84.5, HCV inh inconclusive
CCOC(=O)c1c(-c2ccccc2)csc1NC(=O)C(C)NCCCN1CCOCC1 (configuration not stated)	HCV inh 10µM
CCOC(=O)c1ccc(-n2c(CCC(=O)O)ccc2-c2ccc(Br)cc2)cc1	none (no result: HCV inh)
CS(=O)(=O)c1ccc(-c2nccc3[nH]nc(-c4cccc(F)c4)c23)cc1	none (no result: VACV mCherry inh, FMDV inh, Vaccinia Venus, HCV inh)
CCCN(C(=O)c1c(C)oc2ncn(CC(C)C)c(=O)c12)c1ccccc1C	none (no result: HCV inh)
Cc1ccc(S(=O)(=O)/N=C(/Nc2cccc(O)c2)c2ccccc2)cc1	HCV inh 11.2µM
O=C(c1ccccc1Cc1ccccc1)N1CCN(S(=O)(=O)c2ccccc2Br)CC1	HCMV inh -72, VACV mCherry inh inconclusive, FMDV inh inconclusive, HCV inh inconclusive
O=C(NCc1ccccc1)c1ccc(S(=O)(=O)N2CCCc3ccccc32)cc1	HCV inh 13µM (no result: VACV mCherry inh, Vaccinia Venus)
Cc1noc(C)c1COc1ccccc1C(=O)N1CCN(S(=O)(=O)c2ccc(C(C)C)cc2)CC1	HCMV inh -75, FMDV inh inconclusive (no result: HCV inh)
N#CC1=C(N)Oc2cc(N)ccc2C1c1cccnc1 (configuration not stated)	none
O=C1NC(=Nc2cccc(O)c2)S/C1=C\c1cccnc1	HCMV inh inconclusive
COc1ccc(NC(=O)c2ccco2)cc1NC(=O)C(C)(C)Oc1ccc(Cl)cc1	FMDV inh 45µM (no result: HCV inh)
CC(=NNC(=S)N1CCN(c2ccccn2)CC1)c1ccccn1	HCV inh inconclusive
CCc1ccccc1NC(=S)N(CCOC)C(C)c1ccco1 (configuration not stated)	none
CCCCN1CC(COCc2ccccc2)Oc2cccc(N3CCCCC3)c2S1(=O)=O (configuration not stated)	none (no result: VACV mCherry inh, FMDV inh, Vaccinia Venus, HCV inh)
CN(CCOc1ccc(Cl)cc1)C(=O)c1cccc(S(=O)(=O)N2CCN(c3ccccc3)CC2)c1	FMDV inh inconclusive, HCV inh 3.55µM (no result: VACV mCherry inh, Vaccinia Venus)
O=C(N[C@H]1CC[C@@]23CCCN2C(=O)CCC[C@H]3[C@H]1Cc1ccccc1)C1CCOC1 (some centres not stated)	none (no result: VACV mCherry inh, FMDV inh, Vaccinia Venus, HCV inh)
O=C(CSc1ncc2c(n1)-c1cc(Cl)ccc1N(Cc1ccccc1)S2(=O)=O)Nc1ccc(F)cc1F	HCMV inh -98, FMDV inh inconclusive (no result: HCV inh)
Cc1cccn2c(=O)c3cc(C(=O)NCCN4CCOCC4)c(=N)n(CCCN4CCOCC4)c3nc12	HCV inh inconclusive
Cc1nc(-c2cccc(NC(=O)c3ccc(Cl)c(S(=O)(=O)N4CCCC4)c3)c2)cs1	VACV mCherry inh inconclusive, FMDV inh inconclusive, Vaccinia Venus inconclusive (no result: HCV inh)
CC(C)Oc1cccc(Nc2nccc3c2cc(-c2ccc(C(=O)N(C)C)cc2)n3C)c1	none (no result: VACV mCherry inh, FMDV inh, Vaccinia Venus, HCV inh)
O=C(Nc1ccc2nc(SCC(=O)N3CCOCC3)sc2c1)c1ccc(Cl)cc1	HCMV inh -74, VACV mCherry inh inconclusive, FMDV inh 20µM, Vaccinia Venus inconclusive (no result: HCV inh)
Cc1nc2ccccc2n1CCc1nc2c3ccccc3nc(SCC(=O)Nc3cccc(C(F)(F)F)c3)n2n1	HCMV inh -61, Vaccinia Venus inconclusive (no result: HCV inh)
CCN(CC)S(=O)(=O)c1cc(NC(=O)CN2C(=O)NC(C)(c3ccccc3)C2=O)ccc1C (configuration not stated)	none
CC1(Cc2ccccc2OC(F)(F)F)C(=O)Nc2ccc(OC(F)(F)F)cc21 (configuration not stated)	HCMV inh -76.1, FMDV inh inconclusive (no result: HCV inh)
Nc1c(C(=O)NCc2ccccc2)nnn1Cc1cccc(Br)c1	none (no result: HCV inh)
CCOc1ccc(-c2nnc(SCC(=O)NCCC(C)C)nc2-c2ccc(OCC)c(OC)c2)cc1OC	none (no result: HCV inh)
Cc1ccc(NC(=O)CSc2nc(NS(=O)(=O)c3ccccc3)cc(=O)[nH]2)cc1	none (no result: HCMV inh)
O=C1N(Cc2cccnc2)C[C@@H]2C[C@@H](c3cccc(Oc4ccccc4)c3)N3CCC[C@@]123	HCMV inh -66.7, FMDV inh inconclusive (no result: VACV mCherry inh, Vaccinia Venus)
CN(Cc1ccccc1)c1nc2c(S(=O)(=O)c3ccccc3)nnn2c2ccsc12	VACV mCherry inh inconclusive (no result: HCV inh)
CC1CCn2c(nc3cc(C(=O)NCc4ccccc4)ccc32)C1 (configuration not stated)	none (no result: HCV inh)
COc1cc(CC(=O)Nc2cccc(C(F)(F)F)c2)cc(OC)c1OC	HCMV inh -71, FMDV inh inconclusive, HCV inh inconclusive
O=C(O)COCC(=O)N1CCN(c2cc(C(F)(F)F)nc3ccccc23)CC1	none (no result: VACV mCherry inh, Vaccinia Venus)
CCC(C)c1ccc2oc(-c3ccc(NC(=O)Cn4cnc5c(=O)n(C)c(=O)n(C)c54)cc3)nc2c1 (configuration not stated)	HCMV inh -72.7, HCV inh inconclusive (no result: VACV mCherry inh, Vaccinia Venus)
CCc1nn(CC(=O)N(CC)Cc2ccccc2)c(=O)c2cc3occc3n12	none (no result: HCV inh)
Cc1ccc2nc(-c3ccc(NS(C)(=O)=O)cc3)cc(-c3ccccc3)c2c1	HCV inh inconclusive (no result: VACV mCherry inh, Vaccinia Venus)
COc1ccc(CN2CCC(n3nccc3NC(=O)c3cccc(F)c3)CC2)cc1O	HCMV inh -87.4
CCN=C1S/C(=C\c2cc(OCC)c(O)cc2Br)C(=O)N1CC	VACV mCherry inh inconclusive, FMDV inh 32µM, Vaccinia Venus inconclusive, HCV inh inconclusive
COC(=O)c1cn(-c2ccccc2)nc1-c1ccncc1	none
Cc1ccc(/C=N/n2c(-c3ccccc3)n[nH]c2=S)cc1	none (no result: VACV mCherry inh, Vaccinia Venus)
CCOC(=O)c1c(NC(C)=O)c2c3c(sc2n1Cc1ccc(Cl)cc1)CCCC3	none (no result: HCV inh)
CCn1nc(C(=O)Nc2nc3ccc(C)cc3s2)c2ccccc2c1=O	HCV inh 32µM (no result: FMDV inh)
O=S(=O)(c1cccs1)N1CCN(CC(O)COC2CCCc3ccccc32)CC1 (configuration not stated)	FMDV inh inconclusive
CC(C)C(=O)Nc1ccc2nc(SCC(=O)N3CCc4ccccc43)sc2c1	FMDV inh 35µM (no result: HCV inh)
CC1=C(c2ccc(C)c(C)c2)S(=O)(=O)N=C1N1CCC(C(=O)NCCc2ccc(Cl)cc2)CC1	none (no result: HCV inh)
O=C(COc1ccccc1)Nc1ncc2c(n1)CCCC2=O	HCMV inh -62 (no result: VACV mCherry inh)
Cc1cccc(C)c1NC(=O)COC(=O)CCc1ccc(S(=O)(=O)N2CCCCC2)cc1	none
CCN(CC)S(=O)(=O)c1ccc2c(c1)N(CC(=O)Nc1cccc(C#N)c1)C(=O)CO2	none (no result: HCV inh)
Cc1ccc(S(=O)(=O)N2CCN(c3nc(-c4ccncc4)nc4ccccc34)CC2)cc1	none (no result: HCMV inh, FMDV inh, HCV inh)
Cn1nccc1C(=O)NCc1ccc2c(c1)CCN2C(=O)c1ccc(Cl)cc1	none (no result: HCV inh)
